SMILES strings stand for the structures. About 83,000 compounds went through this panel and 20% of them were active in at least one assay; those are over-represented in the sample as a whole.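 Interpretation: 100, growth as untreated; towards 0, rising growth inhibition; 0, no net growth; 0 to -100, cell death. Compounds scoring below 10 were considered active.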 Unmarked numbers belong to inactive results. Activity calls are given as the source filed them.

Test systems include 786-0 renal; MALME-3M melanoma; UACC-257 melanoma; SK-MEL-2 melanoma; EKVX NSCLC; SN12C renal; TK-10 renal; ACHN renal; CAKI-1 renal; A498 renal; RPMI-8226 leukemia; OVCAR-8 ovarian; OVCAR-4 ovarian; SK-OV-3 ovarian; IGROV1 ovarian; OVCAR-3 ovarian; BT-549 breast; MDA-MB-435 melanoma; HCT-116 colon; HCC-2998 colon.
Holding throughout (assay): NCI-60 one-dose screen, 48 h (100 = growth as untreated, 0 = no growth, -100 = all killed)
Conditions in all cases: 10 µM

Consider `C[C@H]1[C@H](OC(=O)CCC(=O)Nc2cnccn2)O[C@@H]2OC3(C)CC[C@H]4[C@H](C)CC[C@@H]1[C@@]24OO3`, for which the growth in the test on 786-0 renal was 53.6%; with MALME-3M melanoma, 27.5%; in the test on UACC-257 melanoma, 56.1%; in the test with SK-MEL-2 melanoma it was 31.2%; with EKVX NSCLC, 38.4%; in the test with SN12C renal, 45.3%. Moreover, the growth with TK-10 renal was 42.2%; with ACHN renal it was 25.4%; with CAKI-1 renal, 42.8%; with A498 renal, 101%; with RPMI-8226 leukemia, 21.5%; in the test with OVCAR-8 ovarian, 20.7%. Further, the growth with OVCAR-4 ovarian was 44.1%; with SK-OV-3 ovarian, 77.4%; in the test with IGROV1 ovarian, 25.7%; in the test on OVCAR-3 ovarian, 34.6%; with BT-549 breast, 24%; in the test on MDA-MB-435 melanoma it was 16.1%. Moreover, the growth was 14.6% in the test with HCT-116 colon and 63.5% with HCC-2998 colon.
Take `COc1ccc(OC)c(/C=C/C(=O)c2nc3ccccc3n2Cc2ccc(F)cc2)c1`: the growth in the test on 786-0 renal is -57.7% (active); with MALME-3M melanoma, -36.9% (active); in the test with UACC-257 melanoma it was 15.3%; in the test with SK-MEL-2 melanoma, -28.2% (active); in the test on EKVX NSCLC, -62.1% (active); in the test with SN12C renal, 4.76% (active). Moreover, the growth is 13.1% in the test on TK-10 renal; -48.2% (active) in the test with ACHN renal; 32.2% with CAKI-1 renal; 116% with A498 renal; -36.8% (active) with RPMI-8226 leukemia; 3.97% (active) with OVCAR-8 ovarian. For the same compound, the growth with OVCAR-4 ovarian is 37.9%; in the test with SK-OV-3 ovarian it was 50.2%; in the test with IGROV1 ovarian, -7.29% (active); in the test with OVCAR-3 ovarian it was -12% (active); in the test on BT-549 breast, -58.2% (active); in the test with MDA-MB-435 melanoma, -46.9% (active). Also, the growth is -91.1% (active) with HCT-116 colon and -93.6% (active) with HCC-2998 colon.
As to `Cc1c2oc3c(C)ccc(C(=O)N[C@@H]4C(=O)N[C@H](C(C)C)C(=O)N5CCC[C@H]5C(=O)N(C)CC(=O)N(C)[C@@H](C(C)C)C(=O)OC4C)c3nc-2c(C(=O)N[C@@H]2C(=O)N[C@H](C(C)C)C(=O)N3CC(=O)C[C@H]3C(=O)N(C)CC(=O)N(C)[C@@H](C(C)C)C(=O)OC2C)c(N)c1=O` (stereo not given in full), the growth is 19% in the test on 786-0 renal; -14.5% (active) with MALME-3M melanoma; -28% (active) in the test on UACC-257 melanoma; -68.5% (active) with SK-MEL-2 melanoma; -12.5% (active) with EKVX NSCLC; 6.6% (active) with SN12C renal. Moreover, the growth was 5.82% (active) in the test with TK-10 renal; 2.84% (active) in the test with ACHN renal; 8.23% (active) in the test on CAKI-1 renal; -68.7% (active) in the test with A498 renal; -13.1% (active) with RPMI-8226 leukemia; 0.349% (active) in the test on OVCAR-8 ovarian. In addition, the growth in the test on OVCAR-4 ovarian was 21%; in the test with SK-OV-3 ovarian it was 7.97% (active); with IGROV1 ovarian, 17%; in the test on OVCAR-3 ovarian, 6.77% (active); in the test on BT-549 breast it was -9.76% (active); in the test with MDA-MB-435 melanoma it was -66.1% (active). Also, the results for the growth in the test with HCT-116 colon and with HCC-2998 colon were 22.3% and -20% (active), respectively.
For `O=C(/C=C/c1ccco1)c1nc2ccccc2n1Cc1ccc(F)cc1`, the growth in the test with 786-0 renal is 67.6%; with MALME-3M melanoma, 59.9%; with UACC-257 melanoma, 62.7%; in the test with SK-MEL-2 melanoma, 69.9%; in the test on EKVX NSCLC, 58.9%; with SN12C renal it was 79.2%. Also, the growth in the test with TK-10 renal was 92.1%; in the test with ACHN renal it was 79.1%; in the test on CAKI-1 renal, 57.6%; with A498 renal it was 93.4%; in the test with RPMI-8226 leukemia, 25.2%; with OVCAR-8 ovarian, 70.1%. Besides, the growth is 48% with OVCAR-4 ovarian; 85.5% in the test on SK-OV-3 ovarian; 52.5% in the test on IGROV1 ovarian; 46.3% in the test on OVCAR-3 ovarian; 59.7% with BT-549 breast; 77% with MDA-MB-435 melanoma. Besides, the growth with HCT-116 colon was 59.3%; in the test with HCC-2998 colon, 57%.
Regarding `O=C(/C=C/c1ccc(F)cc1)c1nc2ccccc2n1Cc1ccc(F)cc1`, the growth is -31.5% (active) in the test on 786-0 renal; -23.8% (active) in the test on MALME-3M melanoma; 25.6% in the test with UACC-257 melanoma; 21.3% in the test on SK-MEL-2 melanoma; 13.6% in the test with EKVX NSCLC; 21.9% in the test with SN12C renal. The growth was 12.2% in the test on TK-10 renal; -45.4% (active) in the test with ACHN renal; 43.9% with CAKI-1 renal; 112% with A498 renal; -27.1% (active) in the test with RPMI-8226 leukemia; 2.66% (active) in the test on OVCAR-8 ovarian. For the same compound, the growth in the test with OVCAR-4 ovarian is 56.8%; with SK-OV-3 ovarian, 70.4%; in the test with IGROV1 ovarian, 14.9%; with OVCAR-3 ovarian, 22.9%; with BT-549 breast, -23.8% (active); in the test with MDA-MB-435 melanoma, -37.9% (active). Besides, the growth is -56.9% (active) with HCT-116 colon and -78.9% (active) in the test with HCC-2998 colon.
For the compound `CC1=C2C(=C[C@@](C)(COP(=O)(Oc3ccccc3)Oc3ccccc3)[C@@H]2O)C(=O)[C@@](C)(O)C12CC2`, the growth in the test on 786-0 renal is -16.1% (active); with MALME-3M melanoma, -96.7% (active); with UACC-257 melanoma, -41.2% (active); with SK-MEL-2 melanoma, -83.9% (active); with EKVX NSCLC it was -52.5% (active); in the test with SN12C renal, -76.3% (active). Further, the growth with TK-10 renal is -22.2% (active); with ACHN renal it was -56.8% (active); in the test with CAKI-1 renal, -19.5% (active); with A498 renal it was -39.4% (active); in the test with RPMI-8226 leukemia it was 9.34% (active); in the test on OVCAR-8 ovarian it was -68.5% (active). For the same compound, the growth with OVCAR-4 ovarian was -72.9% (active); with SK-OV-3 ovarian, -79.5% (active); with IGROV1 ovarian, -75.8% (active); in the test on OVCAR-3 ovarian it was -75.4% (active); with BT-549 breast it was -2.47% (active); in the test on MDA-MB-435 melanoma it was -77.1% (active). Further, the growth with HCT-116 colon was 0.872% (active); in the test on HCC-2998 colon it was -85.5% (active).
As for `COc1ccc(/C=C/C(=O)c2nc3ccccc3n2Cc2ccc(Br)cc2)cc1`, the growth was 64.7% in the test with 786-0 renal; 73.1% in the test on MALME-3M melanoma; 72.3% with UACC-257 melanoma; 88.8% in the test with SK-MEL-2 melanoma; 52.5% in the test with EKVX NSCLC; 90.4% in the test with SN12C renal. Further, the growth with TK-10 renal was 110%; in the test on ACHN renal, 77.5%; in the test with CAKI-1 renal, 68%; with A498 renal, 122%; with RPMI-8226 leukemia, 22.5%; with OVCAR-8 ovarian, 77.5%. The growth was 66.1% with OVCAR-4 ovarian; 91.7% with SK-OV-3 ovarian; 65.8% in the test on IGROV1 ovarian; 60% with OVCAR-3 ovarian; 70.3% with BT-549 breast; 61.1% in the test with MDA-MB-435 melanoma. Also, the growth with HCT-116 colon was 32%; in the test on HCC-2998 colon it was 54.2%.
As for `CC[C@]12C=CCN3CC[C@@]4(c5ccc(OC)cc5N(C)[C@H]4[C@@](O)(C(=O)OC)[C@@H]1OC(=O)CCC[P+](c1ccc(C)cc1)(c1ccc(C)cc1)c1ccc(C)cc1)[C@@H]32`, the growth in the test on 786-0 renal was -88% (active); with MALME-3M melanoma, -94.4% (active); with UACC-257 melanoma, -92.7% (active); in the test on SK-MEL-2 melanoma it was -85.4% (active); with EKVX NSCLC, -94.7% (active); with SN12C renal, -88.1% (active). Besides, the growth in the test with TK-10 renal is -88.5% (active); with ACHN renal, -97.8% (active); with CAKI-1 renal, -95.3% (active); in the test with A498 renal, -88.6% (active); with RPMI-8226 leukemia it was -56.3% (active); in the test on OVCAR-8 ovarian it was -85% (active). For the same compound, the growth with OVCAR-4 ovarian was -73.5% (active); in the test on SK-OV-3 ovarian, -81% (active); with IGROV1 ovarian, -89.5% (active); with OVCAR-3 ovarian, -61.9% (active); with BT-549 breast, -96.9% (active); with MDA-MB-435 melanoma it was -57.5% (active). In addition, the growth in the test on HCT-116 colon was -93.4% (active); in the test on HCC-2998 colon, -91.4% (active).
